Experimental findings from PubChem BioAssay (Tox21) are described below.

Several values for one entry are separate records, joined by “and”; a condition that tells them apart may be missing. Identical values can stand only once. Records with an inconclusive call do not appear. The source holds several records for some structures; these can differ, active in one and inactive in another. Activity calls are given as the source filed them. Unless noted, calls come from the whole dose curve; as a rule, active = well fitted curve in the direction sought with a large enough effect in the repeat runs; inconclusive = weak or mixed curves; inactive = no such curve, though single readings can be large; an effect the other way counts as inactive or inconclusive.

Assay [1] can be described thus: qHTS assay to identify aromatase inhibitors - cell viability counter screen (AID 743084).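 Note: cells stimulated with testosterone during compound exposure; nearly all actives have a fitted effect of over 55% in size.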 A general note: In qHTS, concentration-response curves come from the screen itself.
Assay [2] deals with Aryl hydrocarbon receptor (Homo sapiens) (UniProt P35869). Briefly: qHTS assay to identify small molecule that activate the aryl hydrocarbon receptor (AhR) signaling pathway (AID 743085).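 For activation: HG2L7.5c1 human HepG2 liver cells with stably integrated DRE-driven firefly reporter; series mostly up to about 70 µM.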 Note: nearly all actives have a fitted effect of over 15% in size. Note: potency is the fitted concentration of half-maximal effect. In short, it runs like this:
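AhR agonist activity is inferred from enhanced light output of a DRE-controlled firefly luciferase reporter in HepG2 cells, measured with ONE-Glo following 24 h treatment at 37C.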

Assay [3] in a line: qHTS assay to identify small molecule that activate the aryl hydrocarbon receptor (AhR) signaling pathway - cell viability counter screen (AID 743086).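 Note: HepG2 liver cells carrying the AhR DRE luciferase reporter; series mostly up to about 70 µM; nearly all actives have a fitted effect of over 45% in size.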 Summed up: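 HepG2-AhR-luc (HG2L7.5c1) cells, 4000/well, were preincubated 5 h at 37C, exposed to compound in qHTS format for 24 hr at 37C, then given CellTiter-Fluor for 30 min; viability was read as fluorescence in the reporter wells.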

Assay [4] concerns the target Peroxisome proliferator-activated receptor gamma (Homo sapiens) (UniProt P37231). As to the kind of experiment: qHTS assay to identify small molecule agonists of the peroxisome proliferator-activated receptor gamma (PPARg) signaling pathway (AID 743094; active = well fitted activation curve with a large enough effect in the signal ratio in the repeat runs, not every such curve was filed as active; the % refers to the signal ratio). In short, it runs like this: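 Agonist activity was taken from a beta-lactamase reporter (FRET substrate, 1 h at room temperature) in HEK293H cells carrying a PPARg UAS-bla construct. Compounds in DMSO were incubated 17 h at 37C after a 5 h cell pre-incubation.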

For assay [5] the target is unchanged. As to the kind of experiment: qHTS assay to identify small molecule antagonists of the peroxisome proliferator-activated receptor gamma (PPARg) signaling pathway (AID 743191; calls by dose curve; note: series mostly up to about 63 µM; nearly all actives have a fitted effect of over 30% in size). In short, it runs like this:
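GeneBLAzer PPARg UAS-bla HEK293H cells carrying a UAS-driven beta-lactamase reporter were plated at 3000 cells/well, preincubated 5 h at 37C, then given compound for 17 h at 37C; LiveBLAzer B/G FRET substrate was read after 1 h at room temperature.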

Assay [6] can be described thus: qHTS assay to identify small molecule antagonists of the peroxisome proliferator-activated receptor gamma (PPARg) signaling pathway - cell viability counter screen (AID 743194). Note: nearly all actives have a fitted effect of over 55% in size. Summed up: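 PPARg-UAS-bla HEK293H cells were plated, rested 5 h at 37 C, then treated with compounds plus rosiglitazone (50 nM final) for 17 h at 37 C; viability was then read by CellTiter-Glo luminescence after 30 min at room temperature.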

Assay [7] can be described thus: qHTS assay for small molecule agonists of the antioxidant response element (ARE) signaling pathway (AID 743202; active = well fitted activation curve with a large enough effect in the signal ratio in the repeat runs, not every such curve was filed as active; the % refers to the signal ratio; note: potency is the fitted concentration of half-maximal effect). Summed up:
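Steps: seed ARE-bla HepG2 cells (2,000/well); incubate 5 h at 37 C; add compounds by pin tool; incubate 16 h at 37 C; add FRET substrate; read fluorescence after 2 h at RT.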

Assay [8] in a line: qHTS assay for small molecule agonists of the antioxidant response element (ARE) signaling pathway - cell viability counter screen (AID 743203; calls by dose curve; note: nearly all actives have a fitted effect of over 55% in size). In short, it runs like this:
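Viability counter screen: CellTiter-Glo luminescence, read after 30 min at room temperature, in ARE-bla HepG2 wells. Compound exposure lasted 16 h at 37C/5% CO2, following a 5 h pre-incubation of the cells after plating.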

Assay [9] can be described thus: qHTS assay for small molecule activators of the heat shock response signaling pathway - cell viability counter screen (AID 743209). Note: nearly all actives have a fitted effect of over 50% in size. In short, it runs like this: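 Cytotoxicity counter screen run in the same wells as the heat-shock bla reporter assay: HeLa HSE-bla cells, 5 h compound exposure at 37 C, viability read by CellTiter-Glo luminescence.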
The nature of assay [10]: qHTS assay for small molecule activators of the heat shock response signaling pathway (AID 743210; active = well fitted activation curve with a large enough effect in the signal ratio in the repeat runs, with a control signal flat, not every such curve was filed as active; the % refers to the signal ratio;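 note: HeLa cells with beta-lactamase reporter driven by heat shock elements; series mostly up to about 63 µM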). In short, it runs like this:
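Activation of heat shock element-controlled beta-lactamase expression is measured in HeLa cells by LiveBLAzer FRET fluorescence, with compound exposure lasting 5 h at 37 C and substrate loading 2.5 h at room temperature.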

Sequence of Aryl hydrocarbon receptor (Homo sapiens) (P35869 whole entry, looked up): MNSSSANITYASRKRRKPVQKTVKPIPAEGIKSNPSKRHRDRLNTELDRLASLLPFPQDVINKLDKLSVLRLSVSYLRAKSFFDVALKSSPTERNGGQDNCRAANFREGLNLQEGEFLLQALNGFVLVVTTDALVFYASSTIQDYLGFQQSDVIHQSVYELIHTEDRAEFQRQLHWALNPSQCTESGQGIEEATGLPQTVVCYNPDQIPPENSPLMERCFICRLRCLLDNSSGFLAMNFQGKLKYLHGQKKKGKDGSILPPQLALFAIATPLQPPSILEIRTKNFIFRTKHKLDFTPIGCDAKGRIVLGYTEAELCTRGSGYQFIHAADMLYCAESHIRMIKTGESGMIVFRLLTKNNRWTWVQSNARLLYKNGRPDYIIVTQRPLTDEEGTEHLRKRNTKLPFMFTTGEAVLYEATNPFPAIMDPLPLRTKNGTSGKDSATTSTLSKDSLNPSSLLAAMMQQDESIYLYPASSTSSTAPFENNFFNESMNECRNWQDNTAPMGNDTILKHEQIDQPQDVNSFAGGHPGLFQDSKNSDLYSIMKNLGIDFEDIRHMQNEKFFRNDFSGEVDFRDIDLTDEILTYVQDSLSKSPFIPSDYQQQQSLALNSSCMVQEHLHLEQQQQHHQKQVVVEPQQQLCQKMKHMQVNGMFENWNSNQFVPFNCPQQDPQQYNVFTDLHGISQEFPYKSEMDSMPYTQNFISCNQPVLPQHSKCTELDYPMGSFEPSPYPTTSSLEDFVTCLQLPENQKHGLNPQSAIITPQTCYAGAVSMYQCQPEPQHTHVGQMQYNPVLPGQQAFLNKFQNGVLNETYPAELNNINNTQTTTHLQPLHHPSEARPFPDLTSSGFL
Sequence of Peroxisome proliferator-activated receptor gamma (Homo sapiens) (P37231 whole entry, looked up): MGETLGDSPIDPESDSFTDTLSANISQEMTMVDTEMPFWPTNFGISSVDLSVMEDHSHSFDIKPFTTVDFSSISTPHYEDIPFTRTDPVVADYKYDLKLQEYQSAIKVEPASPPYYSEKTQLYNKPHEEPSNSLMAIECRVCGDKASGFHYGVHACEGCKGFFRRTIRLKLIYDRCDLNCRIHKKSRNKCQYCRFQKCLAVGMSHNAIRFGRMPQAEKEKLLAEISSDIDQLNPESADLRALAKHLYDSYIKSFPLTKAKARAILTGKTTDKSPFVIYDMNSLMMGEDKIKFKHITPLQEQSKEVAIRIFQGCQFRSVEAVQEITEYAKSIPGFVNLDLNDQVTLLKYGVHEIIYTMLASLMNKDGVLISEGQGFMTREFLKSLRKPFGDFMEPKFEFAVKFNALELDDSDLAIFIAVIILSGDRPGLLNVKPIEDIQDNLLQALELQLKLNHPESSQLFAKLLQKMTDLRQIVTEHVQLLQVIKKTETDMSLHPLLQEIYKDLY

With `CCCC(CCC)C(=O)O`, the Potency result in assay [1], in assay [2], in assay [3] and in [7] was “inactive” throughout. Also, the outcome in assay [4], in assay [5], in assay [6], in assay [8], in [9] and in assay [10] was inactive.

As for `Cc1ccc(O)cc1`, the Potency entry in assay [1], in assay [2], in [3] and in [7] was “inactive” each time. Besides, the call in [4], in assay [5], in [6], in assay [8], in assay [9] and in [10] was inactive.

With `OCCc1ccccc1`, the Potency entry in [1], in assay [2], in [3] and in assay [7] was “inactive” throughout. In addition, the molecule was classed as inactive in assay [4], in [5], in [6], in assay [8], in assay [9] and in [10].

Turning to `CC(C)[C@@H]1CC[C@@H](C)C[C@H]1O`, the Potency result in assay [1], in assay [2], in assay [3] and in assay [7] was “inactive” in each case. Further, the outcome in assay [4], in assay [5], in [6], in assay [8] and in [9] was inactive.

For the molecule `Cc1cn([C@H]2C[C@H](N=[N+]=[N-])[C@@H](CO)O2)c(=O)[nH]c1=O`, the Potency result in [1], in assay [2], in [3] and in [7] was “inactive” each time. The outcome in [4], in [5], in [6], in assay [8], in [9] and in assay [10] was inactive.

`O=C(C1CCCCC1)N1CC(=O)N2CCc3ccccc3C2C1` (centres undefined): the Potency entry in assay [1], in assay [2], in assay [3] and in [7] was “inactive” each time. Besides, the molecule was called inactive in assay [4], in assay [5], in [6], in assay [8], in assay [9] and in assay [10].

`O=c1ccc2ccccc2o1`: the Potency result in assay [1], in [2], in assay [3] and in [7] was “inactive” in each case. Further, the outcome in assay [4], in [5], in assay [6], in [8], in assay [9] and in assay [10] was inactive.

In the case of `Nc1ccc(S(=O)(=O)Nc2nccs2)cc1`, the Potency entry in assay [1], in [2], in [3] and in assay [7] was “inactive” in each case. The molecule was classed as inactive in assay [4], in [5], in assay [6], in assay [8], in [9] and in assay [10].

Consider `NC(N)=NC(=O)c1nc(Cl)c(N)nc1N`, for which the Potency result in assay [1], in assay [2] and in assay [3] was “inactive” in each case. Also, the call in assay [4], in [5], in [6], in [8], in [9] and in assay [10] was inactive. In addition, the Potency entry in [7] was “inactive and 25.3 µM (active)”.

Regarding `CC(=O)Nc1nnc(S(N)(=O)=O)s1`, the Potency entry in [1], in [2], in assay [3] and in [7] was “inactive” each time. In addition, the molecule was classed as inactive in assay [4], in assay [5], in assay [6], in assay [8], in assay [9] and in assay [10].

Regarding `c1ccc2[nH]ccc2c1`, the Potency entry in [1], in assay [3] and in [7] was “inactive” each time. The Potency result in assay [2] is “inactive and 30.1 µM (active) and 27.3 µM (active)”. Further, the outcome in [4], in assay [5], in [6], in [8], in assay [9] and in [10] was inactive.

`CCCN(CCC)S(=O)(=O)c1ccc(C(=O)O)cc1`: the Potency entry in [1], in assay [2], in assay [3] and in assay [7] was “inactive” throughout. Also, the result in [4], in [5], in assay [6], in [8], in assay [9] and in assay [10] was inactive.

Turning to `Nc1ccc(O)c(C(=O)O)c1`, the Potency entry in assay [1], in assay [2], in assay [3] and in assay [7] was “inactive” each time. Besides, the call in [4], in [5], in [6], in assay [8], in assay [9] and in assay [10] was inactive.

For the molecule `CCCCC(CC)COC(=O)/C=C/c1ccc(OC)cc1` (centres undefined), the Potency entry in [1], in assay [2], in assay [3] and in assay [7] was “inactive” each time. The molecule was called inactive in assay [4], in assay [5], in assay [6], in [8], in assay [9] and in assay [10].

Take `NC(=O)NC1NC(=O)NC1=O` (centres undefined): the Potency result in assay [1], in assay [2], in [3] and in assay [7] was “inactive” in each case. The result in assay [4], in assay [5], in [6], in assay [8], in [9] and in [10] was inactive.

Consider `O=C(O)CS`, for which the Potency result in assay [1], in assay [2], in [3] and in assay [7] was “inactive” throughout. The result in assay [4], in assay [5], in assay [6], in [8], in assay [9] and in [10] was inactive.

Turning to `Cc1ccc(S(=O)(=O)NC(=O)NN2CCCCCC2)cc1`, the Potency entry in [1], in [2], in assay [3] and in assay [7] was “inactive” each time. Besides, the outcome in assay [4], in [5], in assay [6], in [8], in assay [9] and in [10] was inactive.

As to `O=C1NC(=O)c2ccccc21`, the Potency result in [1], in assay [2], in assay [3] and in assay [7] was “inactive” in each case. The call in assay [4], in assay [5], in [6], in assay [8], in assay [9] and in assay [10] was inactive.
